The full list was thinned out, with hits kept by preference.
KDM5B inh: inhibitors of human KDM5B histone demethylase; KDM5B demethylase, FDH-coupled NADH fluorescence (FDH is formaldehyde dehydrogenase); Potency, µM (titrated, usually from 57.7 µM), hits mostly inhibitors; actives 2.6% (n = 220,000); Q9UGL1; AID 1347165; active means well fitted inhibition curve with a large enough effect; further: 0% is about no effect; nearly all actives have a fitted effect of over 70% in size
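Measured: NADH fluorescence change, 30 min, RT. System: KDM5BΔAP 200 nM final, H3K4me3 peptide, α-KG, Fe(II), ascorbate, NAD⁺ plus FDH, pH 7.5 HEPES. Compounds: titrated, 10 min pre-incubation with enzyme.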
* hit, by the source's call. Potency means the concentration at half of the fitted maximal effect.

Results for COc1ccc(C(=O)N[C@@H]2CCC[C@@H]2C(=O)NCc2ccc(C)c(C)c2)cc1 ?
KDM5B inh: inactive

How did CCc1ccccc1NC(=O)Cn1c(N2CCC(C)CC2)nc(C)cc1=O do in these assays?
KDM5B inh: inactive

What do the screens show for `CC1=C(C(=O)OCc2ccc3c(c2)OCO3)C(c2c(F)cccc2Cl)CC(=O)N1` (stereo not drawn)?
KDM5B inh: inactive

What do the screens show for `Cc1ccc(NC2CCCN(C(=O)CCN3CCCCO3)C2)cc1C` (stereo not drawn)?
KDM5B inh: inactive

How did Cc1cccc(C(=O)N2CCCC(c3nc(C4CCOCC4)no3)C2)c1 (stereo not drawn) do in these assays?
KDM5B inh: inactive

How did CCCc1cc(=O)n2[nH]c(NC(=O)C(C)C)nc2n1 do in these assays?
KDM5B inh: inactive

Results for COC(=O)[C@@H]1Cc2c([nH]c3ccccc23)[C@H]2C[C@@H](NCc3ccccc3)C[C@@H](c3ccccc3F)N21 ?
KDM5B inh: 4.5µM*

Results for CCOC(=O)c1cccc(NC(=O)CCc2nc3c(C)nn(-c4ccc(C)cc4)c3n(CC)c2=O)c1 ?
KDM5B inh: inactive

Results for COc1cccc(CC(=O)N[C@@H]2CN(Cc3ccccn3)C[C@H]2CN(C)C)c1 ?
KDM5B inh: inactive

How did CN1c2cccnc2CN(C(=O)Nc2ccc(Cl)cc2)CC[C@H]1CO do in these assays?
KDM5B inh: inactive

What do the screens show for `CCCn1c(C)cc(C(=O)COC(=O)c2nn(CCC)c(=O)c3ccccc23)c1C`?
KDM5B inh: inactive

How did CCOc1ccc(NC(=O)Cn2cccc2-c2nc(-c3ccccc3)no2)cc1 do in these assays?
KDM5B inh: inactive

What do the screens show for `CC(=O)c1ccc(NC(=O)CSc2nc(C)c(C)o2)cc1`?
KDM5B inh: inactive

What do the screens show for `O=C(NCc1ccc2c(c1)CCN2C(=O)c1ccncc1)c1ccc(Cl)cc1`?
KDM5B inh: inactive

What do the screens show for `CCCC12CN(C(=O)c3ccccc3)CC(C)(CN(C(=O)c3ccccc3)C1)C2=O`?
KDM5B inh: inactive

How did Cc1cccc(N(CC(O)Cn2cnc3ccccc32)S(=O)(=O)c2ccccc2)c1 (stereo not drawn) do in these assays?
KDM5B inh: inactive

How did O=C(CC1CCCC1)N1CCCC(c2nc(C3CCOCC3)no2)C1 (stereo not drawn) do in these assays?
KDM5B inh: inactive

Results for NC(=O)c1ccc(NC(=O)Cn2nc(-c3cccs3)c3ccccc3c2=O)cc1 ?
KDM5B inh: inactive

What do the screens show for `CCn1c(-n2nc(C)cc2C)nc2c1c(=O)n(Cc1ccccc1Cl)c(=O)n2C`?
KDM5B inh: inactive

What do the screens show for `COc1ccc(/C=C/c2nc3cc(Cl)ccc3o2)cc1OC`?
KDM5B inh: inactive

What do the screens show for `CCn1c(=O)c(=O)n(CC)c2cc(N3CCCCC3)c(NC(=O)c3ccc(C)cc3)cc21`?
KDM5B inh: inactive

What do the screens show for `CC1CCN(c2nc3c(c(=O)n(Cc4ccccc4)c(=O)n3C)n2C)CC1`?
KDM5B inh: inactive

How did OC[C@@H]1CNC[C@H]1C1CCN(Cc2ccc(Cl)c(F)c2)CC1 do in these assays?
KDM5B inh: inactive

How did CCCCOC(=O)C(C)Oc1ccc2c(=O)c(Oc3ccc(C(C)(C)C)cc3)coc2c1 (stereo not drawn) do in these assays?
KDM5B inh: inactive

Results for Cc1nc(-c2ccc(S(=O)(=O)Nc3ccc(Cl)cc3C)cc2)co1 ?
KDM5B inh: inactive

What do the screens show for `COCCO[C@H]1C(=O)N(C2CCN(C(=O)NC3CCCCC3)CC2)[C@H]1c1ccncc1`?
KDM5B inh: inactive

Results for CN1[C@@H](CCC(=O)N2CCN(c3ccccn3)CC2)CNC(=O)[C@@H]2[C@H]1CCN2Cc1ncc[nH]1 ?
KDM5B inh: 22µM*

Results for CC(C)N1CC[C@@H]2[C@H]1C(=O)NC[C@H](CCC(=O)N1CCc3ccccc31)N2C ?
KDM5B inh: inactive

What do the screens show for `COCC(=O)Nc1ccc(-c2c(-c3ccccc3OC)nn(-c3ccc(C)cc3)c2OC(C)=O)cc1`?
KDM5B inh: 22µM*

How did Cc1ccccc1-c1onc(C)c1C(=O)NCc1cc(F)cc(F)c1 do in these assays?
KDM5B inh: inactive

Results for Cc1cccnc1NC(=O)c1cnc2ccccc2n1 ?
KDM5B inh: inactive

How did Cc1nc(NC(=O)C2c3ccccc3C(=O)N(C3CCCC3)C23CCCC3)sc1C (stereo not drawn) do in these assays?
KDM5B inh: 22µM*

What do the screens show for `CCCCN(C)C(=O)Cn1nc(C)c2sc(-c3ccccc3)nc2c1=O`?
KDM5B inh: 28µM*

How did O=C(CCn1cncn1)N1CCC(c2cc(-c3ccccc3Cl)n[nH]2)CC1 do in these assays?
KDM5B inh: inactive

How did CC(=O)Nc1ccc(Cl)c(NC(=O)c2nn(-c3ccccc3)c(=O)c3ccccc23)c1 do in these assays?
KDM5B inh: inactive

What do the screens show for `CN1CCN(CCNC(=O)CCc2ccc3c(c2)CN(S(C)(=O)=O)CCO3)CC1`?
KDM5B inh: inactive

What do the screens show for `Cc1ccc(CN2C(=O)NC3(CCCN(C(=O)c4cc(Cl)ccc4F)C3)C2=O)cc1` (stereo not drawn)?
KDM5B inh: inactive

What do the screens show for `c1cc(-c2noc([C@@H]3Cc4nc[nH]c4CN3CC3CCCCC3)n2)ccn1`?
KDM5B inh: 35µM*

What do the screens show for `CC(C)c1nnnn1[C@H]1CO[C@H]2[C@@H]1OC[C@H]2OC(=O)Nc1cccc(C#N)c1`?
KDM5B inh: inactive

What do the screens show for `Cc1ccccc1-c1nc(-c2c(C)noc2C)cc2cc(CN(C)C)oc12`?
KDM5B inh: inactive

What do the screens show for `Cc1ccc2c(C(=O)Nc3ccc(Cl)nc3)cnn2c1`?
KDM5B inh: 40µM*

How did O=C(Cn1nc2n(c1=O)CCCCC2)Nc1ccc(Cl)cc1 do in these assays?
KDM5B inh: inactive

What do the screens show for `Cc1ccc(C)c(-c2cc3c(=O)n(CCNC(=O)c4ccc(N(C)C)cc4)ccn3n2)c1`?
KDM5B inh: 35µM*

What do the screens show for `NC(=O)CN1CCC(NC(=O)c2ccc(Oc3ccccc3)cc2)CC1`?
KDM5B inh: inactive

Results for CCOC(=O)C1(C)C=C(Nc2ccc(F)cc2)C(=O)N1c1ccc(F)cc1 (stereo not drawn) ?
KDM5B inh: inactive

Results for CCCn1cc(CN2CCC(n3nccc3NC(=O)c3ccccc3)CC2)c(C)n1 ?
KDM5B inh: inactive

What do the screens show for `CCCn1c(C)cc(C(=O)COC(=O)c2cc(C)nc3ccccc23)c1C`?
KDM5B inh: inactive

How did COc1ccc(CN2Cc3[nH]cnc3C[C@H]2C(=O)N(C)Cc2ccccc2)c2ccccc12 do in these assays?
KDM5B inh: inactive

What do the screens show for `Cc1ccc(O)c(CN2CC[C@@H](c3ccc(F)cc3)[C@H](O)C2)c1`?
KDM5B inh: inactive

How did O=C1CC2CS(=O)(=O)CC2N1c1ccc(N2CCOCC2)cc1 (stereo not drawn) do in these assays?
KDM5B inh: inactive

What do the screens show for `Cc1nc2n(c1C(=O)NCCc1ccccc1)CCC(Nc1ccc(F)cc1)C2` (stereo not drawn)?
KDM5B inh: inactive

How did CCN1CCN(C(=O)c2cc3n(n2)CC(c2ccc(Br)cc2)OC3)CC1 (stereo not drawn) do in these assays?
KDM5B inh: inactive

How did CSc1ccc(/C=N/Nc2ccc(S(N)(=O)=O)cc2[N+](=O)[O-])cc1 do in these assays?
KDM5B inh: inactive

What do the screens show for `N#Cc1ccc([S+](=O)([O-])N2CCC3(CC2)OCCN(CC2CCOCC2)C3=O)cc1`?
KDM5B inh: 32µM*

What do the screens show for `CC(Sc1ccc2ccccc2n1)C(=O)NC(N)=O` (stereo not drawn)?
KDM5B inh: inactive

What do the screens show for `O=S(=O)(Cc1coc(-c2ccccc2)n1)CC1CCCO1` (stereo not drawn)?
KDM5B inh: inactive

How did C=CCNCc1ccccc1OCc1ccc(C)cc1 do in these assays?
KDM5B inh: inactive

What do the screens show for `COc1cccc(-c2noc(CC3CCN(C(=O)CCc4ccccc4)CC3)n2)c1`?
KDM5B inh: inactive

How did O=C(Cc1ccccc1Cl)NCc1nnc2cc(-c3nc(C4CC4)no3)ccn12 do in these assays?
KDM5B inh: 16µM*

What do the screens show for `CCN(Cc1noc(CC(C)C)n1)C(=O)c1cnc(-c2ccccn2)[nH]c1=O`?
KDM5B inh: 7.9µM*

How did CN1C(=O)c2cccn2CC1CNC(=O)c1ccoc1 (stereo not drawn) do in these assays?
KDM5B inh: inactive

How did O=C(CCN1c2ccccc2Sc2ccccc21)N1CCCC(c2nc(C3CCOCC3)no2)C1 (stereo not drawn) do in these assays?
KDM5B inh: 25µM*

Source: PubChem
